Test results as given in PubChem BioAssay (NCI).
This is part of a sample that, as a whole, favours compounds with a hit. Of some 79,000 tested, about 15% had one in any assay. No stated cut-off is given here; in the data, active means growth inhibition above about 70%; inactive means the rest.

Key:
[1] = NCI Yeast Anticancer Drug Screen. Data for the rad50 strain (AID 155);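 further: 0% = growth of vehicle-only cultures of the same strain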; details: S. cerevisiae rad50 strain growth inhibition; at 50.0 µM; hits give high values
Summary of the method: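 Relative growth inhibition (compound vs vehicle) was measured in yeast with a defined repair-gene alteration.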

[2] = NCI Yeast Anticancer Drug Screen. Data for the mec2-1 strain (AID 157); details: S. cerevisiae mec2-1 strain, at 50.0 µM, hits give high values
Summary of the method: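 Vehicle-treated cultures served as reference for growth inhibition of compound-exposed mec2-1 yeast.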

[3] = NCI Yeast Anticancer Drug Screen. Data for the sgs1 mgt1 strain (AID 161);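 further: 0% = growth of cultures given vehicle only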; details: S. cerevisiae sgs1 mgt1 strain, at 50.0 µM, hits give high values
Summary of the method: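 Genetically altered yeast, compound exposure, growth inhibition relative to vehicle.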

[4] = NCI Yeast Anticancer Drug Screen. Data for the cln2 rad14 strain (AID 165);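 further: 0% = growth equal to vehicle treated cultures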; details: S. cerevisiae cln2 rad14 strain, at 50.0 µM, hits give high values
Summary of the method: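 Each compound was tested on cln2 rad14 yeast. Inhibition of growth was calculated against vehicle-exposed controls.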

[5] = NCI Yeast Anticancer Drug Screen. Data for the bub3 strain (AID 167); details: S. cerevisiae bub3 mutant strain, at 50.0 µM, hits give high values
Summary of the method: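 Screening used yeast with an engineered genetic alteration affecting cell cycle control. Compound-exposed cultures were compared with vehicle cultures, and reduced growth was taken as inhibition.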

[6] = NCI Yeast Anticancer Drug Screen. Data for the mlh1 rad18 strain (AID 175); details: S. cerevisiae mlh1 rad18 strain growth inhibition; at 50.0 µM; hits give high values
Summary of the method: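 Vehicle-treated cultures served as the reference for growth inhibition in a yeast strain carrying DNA damage repair alterations exposed to each compound.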

Measured: growth inhibition

CCOC(=N)CC(=O)Nc1cccc(C)c1Cl
inactive: [1] -2.85% | [2] -14.1% | [3] -11.4% | [4] 18.6% | [5] 8.5% | [6] -3.3%

Clc1ccc(C(SCc2ccccc2)SCc2ccccc2)cc1
inactive: [1] -41.4% | [2] -46.8% | [3] -15.6% | [4] -17.6% | [5] -10% | [6] -20.1%

O=C(Nc1cccc(Cl)c1)c1ccc(Cl)cc1Cl
inactive: [1] 1.95% | [2] 5.85% | [3] 2.2% | [4] -48.5% | [5] 20.6% | [6] 0.1%

O=C(c1ccccc1)c1ccc(-c2ccc(O)cc2)cc1
inactive: [1] 37.7% | [2] 23.5% | [3] 24.9% | [4] -44.3% | [5] 57.1% | [6] -8%

CCCCCCCCCCCCCCCCCCSC(=N)N
inactive: [1] 45.9% | [2] -16.7% | [3] -9.1% | [4] -116% | [5] 29.3% | [6] 27.9%

COc1ccc(/C=N/NC(=O)COCC(=O)N/N=C/c2ccc(OC)cc2)cc1
inactive: [1] -34.6% | [2] -47.7% | [3] -15.4% | [4] 2.5% | [5] -33% | [6] -25.6%

OCC1OC(n2ccc3c2ncn2ncnc32)C(O)C1O (centres undefined)
inactive: [1] -20.7% | [2] 3.45% | [3] -10.4% | [4] -15.3% | [5] -37.6% | [6] -47.8%

Cc1ccccc1CC(N)C(=O)O (centres undefined)
inactive: [1] 2.95% | [2] 10.7% | [3] 2.7% | [4] -15.2% | [5] 8.85% | [6] 1.85%

O=C(O)c1ccc([N+](=O)[O-])cc1S(=O)(=O)O
inactive: [1] -21.6% | [2] -6.8% | [3] -24.3% | [4] -22.9% | [5] -8.4% | [6] -4.55%

Ic1cccs1
inactive: [1] 34.9% | [2] -3.05% | [3] 6.65% | [4] -6.75% | [5] -4.3% | [6] 11.8%

CCCCCCCCCCC(=O)CCCCCCCCCC
inactive: [1] 7.15% | [2] -12.2% | [3] 8.1% | [4] 16.8% | [5] 7.6% | [6] 7.05%

NC(CCl)=NCC12CC3CC(CC(C3)C1)C2
inactive: [1] 52% | [2] 25.9% | [3] 48.8% | [4] 14.8% | [5] 54% | [6] 56.9%

CC(=O)C1C(=O)C(=O)N(c2ccc(Cl)c(Cl)c2)C1=O (centres undefined)
inactive: [1] -22.1% | [2] -21% | [3] -2.35% | [4] -14.4% | [5] -9.5% | [6] -24.9%

Nc1cc(F)ccc1[N+](=O)[O-]
inactive: [1] -13.2% | [2] -0.1% | [3] -18.1% | [4] -26.2% | [5] -8.75% | [6] -5%

CN1CCCN(C(c2ccccc2)c2ccc(Cl)cc2)CC1 (centres undefined)
inactive: [1] 3.9% | [2] -16.9% | [3] 1.95% | [4] 19.9% | [5] 27.6% | [6] 10.5%

S=CN1CCCCC1
inactive: [1] -25.1% | [2] -16.2% | [3] -7.8% | [4] -2.4% | [5] -23.8% | [6] -8.75%

O=C(OC1CCCC1)c1ccccc1Cl
inactive: [1] 23.9% | [2] 8.75% | [3] 3.75% | [4] -21.7% | [5] -2.3% | [6] 23.2%

C[n+]1c(/C=C\C=C\N2CCCCC2)sc2ccccc21
inactive: [1] 28.7% | [2] 14.6% | [3] 34.4% | [4] 2.45% | [5] 31.6% | [6] 27.9%

O=[N+]([O-])c1c(Cl)ncnc1Cl
inactive: [1] -52.5% | [2] -47.8% | [3] -56.8% | [4] -13.4% | [5] -48.1% | [6] -16.2%

O=C(O)CC1=CCCCC1
inactive: [1] 23.4% | [2] -21.6% | [3] 0.9% | [4] 10.2% | [5] -4.65% | [6] 6.9%

CC1(C)CCC(C)(C)NC(=S)N1
inactive: [1] 13.3% | [2] -8.35% | [3] 21.2% | [4] 1.9% | [5] 13.5% | [6] 11.1%

CCOC(=O)C(CCC#N)(CCC#N)C(=O)OCC
inactive: [1] 39.5% | [2] 9.8% | [3] -2.2% | [4] -21.3% | [5] 12.6% | [6] 38.7%

Cc1ccc(N)c(S(=O)(=O)O)c1
inactive: [1] -4.85% | [2] 4.35% | [3] 0.75% | [4] -53.9% | [5] 8.85% | [6] -13.2%

NNc1ncnc2c1ncn2C1OC(CO)C(O)C1O (centres undefined)
inactive: [1] -9.85% | [2] -12.8% | [3] 0.15% | [4] -21.9% | [5] 1.45% | [6] -15.2%

CC(C)Sc1ncnc2nc[nH]c12
inactive: [1] 2.4% | [2] 1.1% | [3] -3.05% | [4] -0.9% | [5] 18.9% | [6] 2.5%

C/C(=N\O)c1ccccn1
inactive: [1] -7.6% | [2] -16.4% | [3] -17.9% | [4] 1.15% | [5] -8.85% | [6] 1.45%

O=C(CC(CC(=O)c1ccccc1)c1ccccn1)c1ccccc1
inactive: [1] -16.6% | [2] -20.2% | [3] -28.1% | [4] -33% | [5] 4.65% | [6] -42.1%

CCCCCCCCNC(=O)C(C)C
inactive: [1] -13.9% | [2] 30.1% | [3] -2.15% | [4] -42.1% | [5] -18.6% | [6] -11.9%

CCOC(=O)/C(C#N)=C\c1c[nH]c2ccccc12
inactive: [1] 54.5% | [2] 23.9% | [3] 46.3% | [4] -1.2% | [5] 57.7% | [6] 59.2%

CC(=O)c1ccc(C)cc1
inactive: [1] -1.75% | [2] 6.1% | [3] -28.8% | [4] -2.8% | [5] -36% | [6] -11.6%

O=C(O)CCCCCNC(=O)OCc1ccccc1
inactive: [1] 17.7% | [2] -41.9% | [3] 16.7% | [4] 29.9% | [5] 3.25% | [6] 9.3%

O=C1C=C[C@H](O)[C@@]2(CO)O[C@@H]12
inactive: [1] 5.85% | [2] 0.85% | [3] -14.5% | [4] -6.1% | [5] -13.7% | [6] 11.7%

O=C(NC1CCCCC1)c1ccc(Cl)cc1
inactive: [1] 4.55% | [2] -6.7% | [3] -20.1% | [4] 12.7% | [5] -17.6% | [6] -1.85%

O=C(O)C1CCCN1C(=O)OCc1ccccc1 (centres undefined)
inactive: [1] -23.4% | [2] -47.6% | [3] -17.9% | [4] -2.45% | [5] -22.9% | [6] -8.9%

COc1ccc(-c2csc(NC(=O)Nc3nc(-c4ccc(OC)cc4)cs3)n2)cc1
inactive: [1] 4.25% | [2] -0.95% | [3] 0.7% | [4] -8.35% | [5] 7.7% | [6] 1.4%

Cc1cc(Cc2ccccc2)c(O)c(Cc2ccccc2)c1
inactive: [1] 50.1% | [2] 3.3% | [3] 32% | [4] 38% | [5] 12.3% | [6] 42.7%

N#Cc1ccc(OC(=O)Nc2cc(Cl)cc(Cl)c2)cc1
inactive: [1] -6.5% | [2] -21.9% | [3] -3.65% | [4] 12.9% | [5] -4% | [6] -3.55%

COC1OC(C(O)C(O)CO)C(O)C(O)C1O (centres undefined)
inactive: [1] 14.3% | [2] -5.7% | [3] 11.8% | [4] -55.7% | [5] -3.65% | [6] 11.7%

ON1CCCC1
inactive: [1] -1.35% | [2] -4.15% | [3] -8.9% | [4] -6.6% | [5] 6.4% | [6] 1.5%

O=C1Nc2ccccc2/C1=C\c1ccccc1O
inactive: [1] 25.2% | [2] -1.75% | [3] 12.2% | [4] 6.8% | [5] 17.4% | [6] 23.4%

Nc1cc2ccccc2c(O)c1O
inactive: [1] 32.1% | [2] 35% | [3] 39.1% | [4] 20.7% | [5] 38% | [6] 14.2%

CCOC(=O)CSCCC#N
inactive: [1] 2.85% | [2] 2.35% | [3] -5.05% | [4] -7.9% | [5] 1.75% | [6] 0.65%

COc1ccc(C(=O)C(=O)c2ccccc2)cc1
inactive: [1] 26.6% | [2] 34.1% | [3] 31.9% | [4] 1.85% | [5] 11.1% | [6] 33.5%

N#C/C(=C\c1ccc(C#N)cc1)C(=O)c1ccccc1
inactive: [1] 10.5% | [2] 0.95% | [3] 16.4% | [4] 19% | [5] 9.95% | [6] 18.9%
